M1 ag: activates the M1 muscarinic receptor | CHO-M1 cells, Fluo-4 calcium fluorescence, agonist mode; active compounds read high | B-score at 10 µM | 64,000 compounds, 3% hits | AID 626;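 active = fluorescence rise, raw or as B-score row- and column-corrected plate score, outside the 99.7% band of its plate's samples, either direction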
M1 antag: antagonists of rat M1 muscarinic receptor; CHO-M1 cells, Fluo-4 calcium, ACh EC80 antagonist mode; active compounds read low; B-score at 10 µM; 64,000 compounds, 3.4% hits;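 active = calcium fluorescence response, raw or row-and-column corrected B-score, differing from the plate sample mean either way at a set confidence level, mostly lower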
Target sequence (P08482 whole entry, looked up): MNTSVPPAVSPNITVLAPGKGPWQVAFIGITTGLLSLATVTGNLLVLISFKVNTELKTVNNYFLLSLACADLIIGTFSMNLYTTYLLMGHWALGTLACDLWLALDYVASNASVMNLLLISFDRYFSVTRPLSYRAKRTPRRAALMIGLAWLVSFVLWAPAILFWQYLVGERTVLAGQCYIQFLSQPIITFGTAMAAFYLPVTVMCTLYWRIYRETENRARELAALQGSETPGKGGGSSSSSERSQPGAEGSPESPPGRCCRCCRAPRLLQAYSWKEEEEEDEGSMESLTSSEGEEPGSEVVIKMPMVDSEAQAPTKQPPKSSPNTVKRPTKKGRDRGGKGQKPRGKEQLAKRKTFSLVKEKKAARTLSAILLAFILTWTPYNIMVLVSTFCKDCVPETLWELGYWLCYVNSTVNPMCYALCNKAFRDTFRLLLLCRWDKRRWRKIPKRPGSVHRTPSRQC
D1 allo mod: allosterically modulates the human D1 dopamine receptor; B-score at 10 µM; HEK293 D1, CRE-luciferase, dopamine EC30 potentiation; actives deviate in either direction; 58,000 compounds, 5.9% hits;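 active = luminescence count or its row- and column-corrected plate score outside the 99.7% band of the plate's sample wells, on either side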
mHtt clearance: compounds clearing mutant huntingtin protein; HeLa Exon1htt(103Q)mCFP, aggregate imaging; zero = plate's median compound well; inhibition, % at 1.5 µM; 47,000 compounds, 0.42% hits;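 active = inhibition of aggregate fluorescence above about 70%, also judged a hit by eye on the cell image, limit read from the data, passing the limit was not always enough; inconclusive = no rule stated for this call; inactive = not judged a hit on image review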;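 note: cells exposed to compound for three days before fixation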
WNV NS2B-NS3 inh: blocks West Nile virus NS2B-NS3 protease activity; WNV NS2B-NS3 protease, fluorogenic substrate Ex360/Em465; active compounds read low; z-score (no concentration beside the values); 65,000 compounds, 0.18% hits; AID 577; in the data active = z-score below about -3
M1 ag confirm: confirmation of rat M1 muscarinic receptor agonists; shares compounds with M1 ag; CHO-M1 cells, Fluo-4 calcium fluorescence, agonist mode; actives lie on both sides; fluorescence change (max-min) at 10 µM; 1,700 compounds, 19% hits; AID 1488;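 active = fluorescence change differs from the solvent-only DMSO control mean at a set confidence level in both duplicate runs; inconclusive = differs from solvent-only control mean in just one of two runs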;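 note: an EC20 dose of acetylcholine follows compound addition during the same imaging run; raw fluorescence intensity difference in instrument units with no normalization to controls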
M4 ag counter: activates rat M4 receptor in counter-screen for M1 agonists; shares compounds with M1 ag; CHO M4/Gqi5 cells, Fluo-4 calcium fluorescence, agonist mode; actives lie on both sides; fluorescence change (max-min) at 10 µM; 1,700 compounds, 9% hits; AID 1741;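 active = fluorescence change differing from the plate's solvent-only control wells at 99.7% confidence in both duplicates, whether higher or lower; inconclusive = differs from solvent controls in only one of two duplicates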
An asterisk follows results filed as active. Most compounds without a hit are left out; they make up all but 8.9% or so of the library.

`COCC(C)NCc1cccc(C)c1` (stereo not given) gave mHtt clearance 43.8.
CCOc1ccc(NC(=O)c2cccc(-n3cnnn3)c2)cc1 was read as M1 ag -0.678, M1 antag 0.0416, D1 allo mod 0.0931 and WNV NS2B-NS3 inh 2.08.
Screening CCN(CC)c1ccc2cc(C(=O)Nc3ccccn3)c(=O)oc2c1 returned M1 ag 353*, M1 antag -4.61*, WNV NS2B-NS3 inh -0.06, M1 ag confirm 964* and M4 ag counter 1294*.
`COc1ccc(OC)c(NC2c3ccccc3C(=O)N2c2cccnc2)c1` (stereo not given) gave M1 ag -0.13, M1 antag 0.919, D1 allo mod 0.548 and WNV NS2B-NS3 inh -0.49.
For Cc1cccn2c(=O)c(/C=C(\C#N)S(=O)(=O)c3ccccc3)c(N3CCC(C(N)=O)CC3)nc12 the results were mHtt clearance -21.3.
Screening O=c1c(C=NCCCn2ccnc2)c(-c2ccccc2)[nH]n1-c1nc2ccccc2s1 returned M1 ag 5.24*, M1 antag -1.12, D1 allo mod 1.56, mHtt clearance -23.3, WNV NS2B-NS3 inh 1.41, M1 ag confirm -4.57 and M4 ag counter -18.3.
COc1ccccc1Nc1nc(C2(C)CCC(=O)O2)cs1 (stereo not given) was read as M1 ag 0.654, M1 antag -1.64, D1 allo mod -0.396 and WNV NS2B-NS3 inh -0.16.
For CC(=O)NCc1ccc(C(=O)CSc2nnc(-c3ccncc3)n2Cc2ccccc2)o1 the results were M1 ag 0.935, M1 antag 0.165, D1 allo mod 0.0126, mHtt clearance 19.9 and WNV NS2B-NS3 inh -0.73.
`CCOc1cccc(C2C(C(=O)c3ccc(C)o3)=C(O)C(=O)N2c2nccs2)c1` (stereo not given) gave M1 ag 54.6*, M1 antag 0.274, D1 allo mod -0.0225, WNV NS2B-NS3 inh -0.3, M1 ag confirm 822* and M4 ag counter 125*.
Screening Cc1onc(-c2ccccc2Cl)c1C(=O)Nc1ccc(-c2cn3cccnc3n2)cc1 returned M1 ag 4.42*, M1 antag 0.416, D1 allo mod 1.23, WNV NS2B-NS3 inh 0.65, M1 ag confirm -7.27 and M4 ag counter -9.8.
C=CCn1c(=O)/c(=C/c2ccc(O)cc2)s/c1=C(/C#N)c1nnc2n1CCCCC2 was read as M1 ag 43*, M1 antag -0.693, D1 allo mod 1.88, WNV NS2B-NS3 inh -0.94, M1 ag confirm 89.7* and M4 ag counter inconclusive.
COc1ccc(C(=O)CSc2nnc(CNC(=O)c3ccc(OC)cc3)n2C)cc1 was read as M1 ag -1.69, M1 antag 1.31, D1 allo mod 0.000708, mHtt clearance inconclusive and WNV NS2B-NS3 inh -1.72.
Screening Cc1ccc(C(=O)NCCn2cc(SCC(=O)Nc3nnc(C)s3)c3ccccc32)cc1 returned M1 ag 2.93*, M1 antag -0.0939, D1 allo mod -1.26, WNV NS2B-NS3 inh 1.62, M1 ag confirm inconclusive and M4 ag counter -58.
Cc1nc2nc3c(cn2n1)C(=O)CC(C)(C)C3 was read as M1 ag 0.755, M1 antag 0.667, D1 allo mod 0.824 and WNV NS2B-NS3 inh -0.21.
`COC(=O)c1ccc(C2C(C(C)=O)=C(C)Nc3ncnn32)cc1` (stereo not given) gave M1 ag -0.0502, M1 antag -2.07, D1 allo mod -0.21 and WNV NS2B-NS3 inh -0.09.
`Cc1cc2c(N3CCCCC3C)ncnc2s1` (stereo not given) gave M1 ag 3.46*, M1 antag -0.934, D1 allo mod -1.08, mHtt clearance 53.3, WNV NS2B-NS3 inh 2.06, M1 ag confirm -7.62 and M4 ag counter -34.2.
COc1cccc(C(=O)N2CCN(C3CCC(c4ccccc4)CC3)CC2)c1OC (stereo not given) was read as M1 ag 18.2*, M1 antag -3.14*, D1 allo mod -1.69, mHtt clearance -40.2, WNV NS2B-NS3 inh -0.92, M1 ag confirm inconclusive and M4 ag counter -39.9.
`COc1ccc(N2C(=O)CC(NCc3cccc(F)c3)C2=O)cc1` (stereo not given) gave M1 ag 0.0551, M1 antag 0.195, D1 allo mod 1.63 and WNV NS2B-NS3 inh 0.46.
Screening CC(=Nc1cccc(O)c1)c1sc2ccccc2c1O returned M1 ag 5.43*, M1 antag -0.0368, D1 allo mod -4.35*, WNV NS2B-NS3 inh 0.38, M1 ag confirm 42.8 and M4 ag counter 40.7.
Screening COc1ccc(S(=O)(=O)N2Cc3ccccc3CC2C(=O)Nc2ccc(O)cc2)cc1OC (stereo not given) returned M1 ag 4.02*, M1 antag -0.666, D1 allo mod -0.0516, mHtt clearance 32.8, WNV NS2B-NS3 inh -0.54, M1 ag confirm -4.02 and M4 ag counter -23.7.
For Cc1c(C(=O)Nc2ccc(F)cc2)oc2ccc(S(=O)(=O)N3CCC4(CC3)OCCO4)cc12 the results were M1 ag 4.72*, M1 antag -0.85, D1 allo mod -0.731, mHtt clearance -25.1, WNV NS2B-NS3 inh 0.57, M1 ag confirm -1.35 and M4 ag counter -34.9.
For O=C(CCn1nc(-c2ccccc2)ccc1=O)N1CCN(c2ccccn2)CC1 the results were M1 ag 3.92*, M1 antag 0.0129, D1 allo mod -0.164, WNV NS2B-NS3 inh 1.1, M1 ag confirm -2.22 and M4 ag counter -22.9.
`COc1ccc2nc(N3CCCC3)c(C#N)cc2c1` gave M1 ag 91.7*, M1 antag -1.18, D1 allo mod 2.84, mHtt clearance -29.2, WNV NS2B-NS3 inh 0.5, M1 ag confirm 1016* and M4 ag counter 1175*.
`CC(NC(=O)CCSc1nc(-c2ccco2)cc(C(F)(F)F)n1)c1ccccc1` (stereo not given) gave mHtt clearance -30.0.
Screening COC(=O)C1CCC(C)(C(=O)Nc2ccccc2)C1(C)C (stereo not given) returned M1 ag 0.508, M1 antag -0.999, D1 allo mod 0.313, mHtt clearance 4.9 and WNV NS2B-NS3 inh -0.93.
Screening Nc1nc(-c2cccnc2)nc(N2CCCCC2)n1 returned M1 ag -0.736, M1 antag 0.00787, D1 allo mod 1.86 and WNV NS2B-NS3 inh -1.02.
Cc1[nH]nc2c1C1(CCN(C(=O)c3ccccc3)CC1)C(C#N)=C(N)O2 was read as M1 ag 22.8*, M1 antag 0.162, D1 allo mod -0.0164, WNV NS2B-NS3 inh 0.38, M1 ag confirm -12.4 and M4 ag counter -28.8.
